In the supplement of paper PMC7669877:
± gives the uncertainty stated by the source.

What follows are compounds tested on Candidatus Liberibacter solanacearum in potato hairy roots (assay: relative CLso titer (% of untreated control); higher = less inhibition of bacterial titer). Settings: 10 µM; 72 h.
Protocol: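 Primary screen of ~220 Spectrum collection (MicroSource) compounds at 10 µM (0.1% DMSO) on Candidatus Liberibacter solanacearum-infected potato hairy roots in multi-well plates (Gamborg B-5 medium, vacuum infiltrated, 21 °C, dark, 72 h). CLso titer was measured by qPCR of 16S rDNA normalised to potato RPL2 (2^-ddCq), pairwise-standardised against untreated controls, averaged over two biological replicates and expressed as % of untreated.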
`c1ccc2c(c1)sc1ccccc12` was tested, and the “relative CLso titer” value was 193 ± 4.5%. With `O=C(O)CCCc1ccc(N(CCCl)CCCl)cc1` the “relative CLso titer” value was 111 ± 11%. For `C[C@@H]1O[C@@H](O[C@H]2C[C@@H](O)[C@]3(CO)[C@H]4[C@H](O)C[C@]5(C)[C@@H](C6=CC(=O)OC6)CC[C@]5(O)[C@@H]4CC[C@]3(O)C2)[C@H](O)[C@H](O)[C@H]1O`, the “relative CLso titer” value was 85.6 ± 47%. `C[C@@H]1C[C@@H]([C@H](O)CC2CC(=O)NC(=O)C2)C(=O)[C@@H](C)C1` was tested, and the “relative CLso titer” value was 214 ± 43%. For `O=C(O)CCCO`, the “relative CLso titer” value was 127 ± 31%. `C[C@]12CC[C@H]3[C@@H](CCC4=CC(=O)CC[C@@]43C)[C@@H]1CC[C@@H]2O` was tested, and the “relative CLso titer” value was 119 ± 11%. `CCCCCCCCCCCCCCCC[n+]1ccccc1` was tested, and the “relative CLso titer” value was 136 ± 72%. For `CN1C[C@H](C(=O)N[C@]2(C)O[C@@]3(O)[C@@H]4CCCN4C(=O)[C@H](Cc4ccccc4)N3C2=O)C[C@@H]2c3cccc4[nH]cc(c34)C[C@H]21`, the “relative CLso titer” value was 107 ± 46%. `N.N.[Cl][Pt][Cl]` was tested, and the “relative CLso titer” value was 76.7 ± 6.9%. For `CCCC(C)(COC(N)=O)COC(=O)NC(C)C` (stereo not given), the “relative CLso titer” value was 92.4 ± 17%. With `Cc1cccc(C)c1NC1=NCCCS1` the “relative CLso titer” value was 91.4 ± 17%. `CNC(C)[C@H](O)c1ccccc1` (stereo not given in full) was tested, and the “relative CLso titer” value was 160 ± 24%. In the case of `O=C1CCO1`, the “relative CLso titer” value is reported as 103 ± 58%. For `O=P1(N(CCCl)CCCl)NCCCO1` (stereo not given), the “relative CLso titer” value was 39.8 ± 6.9%. For `COc1ccc2c(c1)[C@]13CCCC[C@@H]1[C@H](C2)N(C)CC3`, the “relative CLso titer” value was 539 ± 330%. With `[O-][n+]1ccccc1[S-].[O-][n+]1ccccc1[S-].[Zn+2]` the “relative CLso titer” value was 64.7 ± 4.9%. `NC(=O)CN1CCCC1=O` was tested, and the “relative CLso titer” value was 123 ± 35%. For `CC[C@H]1CN2CCc3cc(OC)c(OC)cc3[C@@H]2C[C@@H]1C[C@H]1NCCc2cc(OC)c(OC)cc21`, the “relative CLso titer” value was 117 ± 28%. With `CN[C@@H](C)[C@@H](O)c1ccccc1` the “relative CLso titer” value was 98.4 ± 3.8%. With `Cc1ccc(O)cc1.Cc1cccc(O)c1.Cc1ccccc1O` the “relative CLso titer” value was 70.4 ± 30%. For `COc1cc2c(c(OC)c1OC)-c1ccc(OC)c(=O)cc1[C@@H](NC(C)=O)CC2`, the “relative CLso titer” value was 47.6 ± 2.7%. In the case of `CC(C)C[C@H]1C(=O)N2CCC[C@H]2[C@]2(O)O[C@](NC(=O)[C@@H]3C=C4c5cccc6[nH]c(Br)c(c56)C[C@H]4N(C)C3)(C(C)C)C(=O)N12`, the “relative CLso titer” value is reported as 76.9 ± 25%. With `Fc1ccc(Oc2ccnc3cc(Cl)cc(Cl)c23)cc1` the “relative CLso titer” value was 85.4 ± 20%. In the case of `CO[C@]12C[C@@H](COC(=O)c3cncc(Br)c3)CN(C)[C@@H]1Cc1cn(C)c3cccc2c13`, the “relative CLso titer” value is reported as 135 ± 20%. `O=c1[nH]c2ccccc2n1C1CCN(CCCC(c2ccc(F)cc2)c2ccc(F)cc2)CC1` was tested, and the “relative CLso titer” value was 135 ± 2%. In the case of `O=c1[nH]c2ccccc2n1CCCN1CCC(n2c(=O)[nH]c3cc(Cl)ccc32)CC1`, the “relative CLso titer” value is reported as 126 ± 28%. In the case of `CCC(=O)O[C@H]1CC[C@H]2[C@@H]3CCC4=CC(=O)CC[C@]4(C)[C@H]3CC[C@]12C`, the “relative CLso titer” value is reported as 83.1 ± 2.9%. In the case of `CC(=O)O[C@H]1C[C@H](O[C@H]2[C@@H](O)C[C@H](O[C@H]3[C@@H](O)C[C@H](O[C@H]4CC[C@@]5(C)[C@H](CC[C@@H]6[C@@H]5C[C@@H](O)[C@]5(C)[C@@H](C7=CC(=O)OC7)CC[C@]65O)C4)O[C@@H]3C)O[C@@H]2C)O[C@H](C)[C@H]1O[C@@H]1O[C@H](CO)[C@@H](O)[C@H](O)[C@H]1O`, the “relative CLso titer” value is reported as 118 ± 37%. With `C[N+]12CCC(CC1)C(OC(=O)C(O)(c1ccccc1)c1ccccc1)C2` (stereo not given) the “relative CLso titer” value was 57.1 ± 5%. For `Cc1cc(O)ccc1Cl`, the “relative CLso titer” value was 45.9 ± 1.8%.
